Results filed as inconclusive are left out. Entries that show only a call come without a potency. Active and inactive are the calls of the source. Unless noted, calls follow the shape of the dose curve; as a rule, active = well fitted curve in the direction sought with a large enough effect; inconclusive = small, poorly fitted or top-dose-only effect, or another doubt; inactive = no such curve, though single readings can be large; an effect the other way counts as inactive or inconclusive. Where a SMILES comes first, the peptide text is derived from it.
How the values were obtained:
[1] = target: 3',5'-cyclic-AMP phosphodiesterase 4B (Homo sapiens) (UniProt Q07343); experiment: qHTS Assay for Inhibitors of PDE-IV (AID 607; active = well fitted activation curve with a large enough effect in the main read-out, with a control signal flat, not every such curve was filed as active)
Sequence of 3',5'-cyclic-AMP phosphodiesterase 4B (Homo sapiens) (Q07343 whole entry, looked up): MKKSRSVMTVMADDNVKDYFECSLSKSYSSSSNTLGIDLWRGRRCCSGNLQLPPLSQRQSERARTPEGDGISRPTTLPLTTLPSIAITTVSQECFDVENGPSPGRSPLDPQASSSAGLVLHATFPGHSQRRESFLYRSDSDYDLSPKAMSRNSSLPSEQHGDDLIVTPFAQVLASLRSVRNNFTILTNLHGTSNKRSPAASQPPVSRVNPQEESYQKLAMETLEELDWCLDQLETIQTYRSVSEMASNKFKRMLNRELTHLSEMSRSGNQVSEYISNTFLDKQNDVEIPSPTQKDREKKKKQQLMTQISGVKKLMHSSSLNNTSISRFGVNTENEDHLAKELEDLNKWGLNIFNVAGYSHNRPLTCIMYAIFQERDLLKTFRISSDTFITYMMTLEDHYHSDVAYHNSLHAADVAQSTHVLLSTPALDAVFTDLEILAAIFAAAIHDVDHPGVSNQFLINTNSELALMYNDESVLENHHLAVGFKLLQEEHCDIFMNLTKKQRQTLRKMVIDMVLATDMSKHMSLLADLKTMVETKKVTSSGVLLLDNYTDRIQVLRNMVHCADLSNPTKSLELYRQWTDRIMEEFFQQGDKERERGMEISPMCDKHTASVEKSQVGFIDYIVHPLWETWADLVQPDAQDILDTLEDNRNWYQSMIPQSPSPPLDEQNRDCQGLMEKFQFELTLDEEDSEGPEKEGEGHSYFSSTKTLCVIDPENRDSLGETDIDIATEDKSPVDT
Procedure, shortened: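 ACTOne HEK293 cells carry a modified cAMP-gated CNG channel and express endogenous PDE4; plated 1000 cells/well, compounds up to 22.9 uM final. Membrane-potential dye fluorescence (ex 535/em 590) was read; parental cells received 10 uM forskolin + 100 uM RO 20-1724.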

[2] = target: Cytochrome P450 2D6 (Homo sapiens) (UniProt P10635); experiment: qHTS Assay for Inhibitors and Substrates of Cytochrome P450 2D6 (AID 891); also: nearly all actives have a fitted effect of over 60% in size; also: potency is read from the fitted curve at half-maximal effect
Sequence of Cytochrome P450 2D6 (Homo sapiens) (P10635 whole entry, looked up): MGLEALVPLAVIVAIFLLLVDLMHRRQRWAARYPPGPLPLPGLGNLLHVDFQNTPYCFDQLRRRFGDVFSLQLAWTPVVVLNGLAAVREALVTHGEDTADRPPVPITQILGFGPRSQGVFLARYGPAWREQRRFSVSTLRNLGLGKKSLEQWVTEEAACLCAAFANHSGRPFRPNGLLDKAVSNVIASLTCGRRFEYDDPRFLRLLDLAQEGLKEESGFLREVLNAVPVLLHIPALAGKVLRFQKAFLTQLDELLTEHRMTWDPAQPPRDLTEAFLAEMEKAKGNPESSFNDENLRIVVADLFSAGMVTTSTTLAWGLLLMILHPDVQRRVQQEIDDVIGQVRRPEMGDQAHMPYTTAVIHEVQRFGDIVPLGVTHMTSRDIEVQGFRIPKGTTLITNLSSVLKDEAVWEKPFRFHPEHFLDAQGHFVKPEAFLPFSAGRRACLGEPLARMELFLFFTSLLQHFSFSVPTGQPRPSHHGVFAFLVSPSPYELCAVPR
Procedure, shortened: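 Human CYP2D6 (5 nM) with 30 uM Luciferin-ME EGE (at Km) in 100 mM KPO4, compound preincubated 10 min, then NADPH regeneration system for 60 min at room temperature. Luciferin read by luminescence; normalized to 1.43 uM quinidine.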

AS120 = experiment: qHTS profiling for inhibitors of Plasmodium falciparum proliferation (AID 504749); also: nearly all actives have a fitted effect of over 60% in size; also: potency is read from the fitted curve at half-maximal effect; settings: P. falciparum in erythrocytes, SYBR Green DNA, 72 h; series mostly up to 28.7 µM
Procedure, shortened: (§1)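 Infected RBCs, 0.3% parasitemia/2.5% Hct final; cpd 72 h, 37 C, 5% CO2; lysis buffer with saponin/triton/SYBR Green I, o/n RT dark; FI 485/535; norm. to artemisinin (0.29 uM) and DMSO.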

ATS189 = experiment: as above; settings: P. falciparum in erythrocytes, SYBR Green DNA, 72 h; series mostly up to 28.7 µM
Procedure, shortened: as §1

C2A = experiment: as above; settings: P. falciparum in erythrocytes, SYBR Green DNA, 72 h; series mostly up to 28.7 µM
Procedure, shortened: as §1

CP203 = experiment: as above; settings: P. falciparum in erythrocytes, SYBR Green DNA, 72 h; series mostly up to 28.7 µM
Procedure, shortened: as §1

CP217 = experiment: as above; settings: P. falciparum in erythrocytes, SYBR Green DNA, 72 h; series mostly up to 28.7 µM
Procedure, shortened: as §1

CP250 = experiment: as above; settings: P. falciparum in erythrocytes, SYBR Green DNA, 72 h; series mostly up to 28.7 µM
Procedure, shortened: as §1

CP256 = experiment: as above; settings: P. falciparum in erythrocytes, SYBR Green DNA, 72 h; series mostly up to 28.7 µM
Procedure, shortened: as §1

CP269 = experiment: as above; settings: P. falciparum in erythrocytes, SYBR Green DNA, 72 h; series mostly up to 28.7 µM
Procedure, shortened: as §1

CP291 = experiment: as above; settings: P. falciparum in erythrocytes, SYBR Green DNA, 72 h; series mostly up to 28.7 µM
Procedure, shortened: as §1

CP297 = experiment: as above; settings: P. falciparum in erythrocytes, SYBR Green DNA, 72 h; series mostly up to 28.7 µM
Procedure, shortened: as §1

CP315 = experiment: as above; settings: P. falciparum in erythrocytes, SYBR Green DNA, 72 h; series mostly up to 28.7 µM
Procedure, shortened: as §1

CP329 = experiment: as above; settings: P. falciparum in erythrocytes, SYBR Green DNA, 72 h; series mostly up to 28.7 µM
Procedure, shortened: as §1

DFO2036 = experiment: as above; settings: P. falciparum in erythrocytes, SYBR Green DNA, 72 h; series mostly up to 28.7 µM
Procedure, shortened: as §1

DIV14 = experiment: as above; settings: P. falciparum in erythrocytes, SYBR Green DNA, 72 h; series mostly up to 28.7 µM
Procedure, shortened: as §1

DIV17 = experiment: as above; settings: P. falciparum in erythrocytes, SYBR Green DNA, 72 h; series mostly up to 28.7 µM
Procedure, shortened: as §1

FAB9 = experiment: as above; settings: P. falciparum in erythrocytes, SYBR Green DNA, 72 h; series mostly up to 28.7 µM
Procedure, shortened: as §1

JCK = experiment: as above; settings: P. falciparum in erythrocytes, SYBR Green DNA, 72 h; series mostly up to 28.7 µM
Procedure, shortened: as §1

PAD = experiment: as above; settings: P. falciparum in erythrocytes, SYBR Green DNA, 72 h; series mostly up to 28.7 µM
Procedure, shortened: as §1

Question: Which Potency [1] does the source give for `N#C[C@@H](Cc1ccc(O)c(O)c1)C(=O)N1CCc2ccccc21` here?
Answer: inactive

Question: What does the source list for `C[C@@H]1O[C@@H](OC[C@@H]2O[C@@H](Oc3c(-c4ccc(O)c(O)c4)oc4cc(O)cc(O)c4c3=O)[C@H](O)[C@H](O)[C@@H]2O)[C@H](O)[C@H](O)[C@@H]1O`?
Answer: Potency [1]: inactive; Potency [2]: inactive

Question: With `CC1=CC(=O)C2=C(C)CC[C@@H]3[C@H](OC(=O)[C@H]3C)[C@H]12` as the molecule, how does the Potency [1] read?
Answer: inactive

Question: `CC(=O)Oc1cc(OC(C)=O)c2c(=O)cc(-c3ccc(OC(C)=O)c(OC(C)=O)c3)oc2c1` was tested. Which Potency [1] did it give?
Answer: inactive

Question: And the Potency [2]?
Answer: inactive

Question: Which Potency [1] does the source give for `O=c1c(O)c(-c2ccccc2)oc2cc(O)cc(O)c12` here?
Answer: inactive

Question: What about the Potency [2] of the same molecule?
Answer: 20 µM (active)

Question: How did the Potency [2] turn out when `CC(=O)OC[C@@H]1O[C@@H](Oc2cc(OC(C)=O)c3c(=O)cc(-c4ccc(OC(C)=O)c(OC(C)=O)c4)oc3c2)[C@H](OC(C)=O)[C@H](OC(C)=O)[C@@H]1OC(C)=O` was run?
Answer: inactive

Question: Which results are given for `COc1ccccc1C[C@@H](Cc1nc2ccccc2[nH]1)c1nc2ccccc2[nH]1`?
Answer: Potency [1]: inactive; Potency [2]: 0.01 µM (active)

Question: With `COc1ccc(C(=O)[C@H]2[C@H]3[C@@H](C(=O)[C@@H]4OC[C@H]3O4)[C@H]3C=Cc4ccccc4N32)c(OC)c1` as the molecule, how does the Potency [1] read?
Answer: inactive

Question: What about the Potency [2] of the same molecule?
Answer: inactive

Question: `CC(C)C1=CC2=CC[C@H]3[C@@](C)(CCC[C@]3(C)C(=O)O)[C@@H]2CC1` was tested. Which Potency [1] did it give?
Answer: inactive

Question: What about the Potency [2] of the same molecule?
Answer: inactive

Question: For `C[C@@H]1C[C@@]2(C)Oc3ccccc3[C@H]3OC[C@]1(COC(=O)Nc1ccccc1)[C@@H](C)[C@@H]32`, which Potency [2] is on record?
Answer: inactive

Question: For `CC1(C)CCC(C)(C)c2cc(C(=O)Nc3ccc(C(=O)O)cc3)ccc21`, which Potency [1] is on record?
Answer: inactive

Question: How did the Potency [2] turn out when `COc1ccc(-c2oc3cc(OC)c(OC(C)=O)c(OC)c3c(=O)c2OC)cc1OC(C)=O` was run?
Answer: inactive

Question: With `COc1cc([C@@H]2Oc3cc([C@H]4Oc5cc(O)cc(O)c5C(=O)[C@H]4O)ccc3O[C@H]2CO)ccc1O` as the molecule, how does the Potency [1] read?
Answer: inactive

Question: What about the Potency [2] of the same molecule?
Answer: inactive

Question: For `O[C@@H]1CC[C@H]2Cc3ccccc3N=C21`, which Potency [1] is on record?
Answer: inactive

Question: For `C=C[C@@](C)(O)CC[C@H]1[C@]2(C)CCCC(C)(C)[C@H]2CC[C@]1(C)O`, which Potency [2] is on record?
Answer: inactive

Question: What does the source list for `CCCC[C@H]1C(=O)N(c2ccccc2)N(c2ccc(O)cc2)C1=O`?
Answer: Potency [1]: inactive; Potency (AS120): inactive; Potency (ATS189): inactive; Potency (C2A): inactive; Potency (CP203): inactive; Potency (CP217): inactive; Potency (CP250): inactive; Potency (CP256): inactive; Potency (CP269): inactive; Potency (CP291): inactive; Potency (CP297): inactive; Potency (CP315): inactive; Potency (CP329): inactive; Potency (DFO2036): inactive; Potency (DIV14): inactive; Potency (DIV17): inactive; Potency (FAB9): inactive; Potency (JCK): inactive; Potency (PAD): inactive

Question: With `O=c1cc(-c2ccccc2O)oc2c1ccc1ccccc12` as the molecule, how does the Potency [1] read?
Answer: inactive

Question: What about the Potency [2] of the same molecule?
Answer: inactive

Question: With `Cc1c(C(=O)O)c(O)cc2c1C(=O)c1c(O)c([C@@H]3O[C@H](CO)[C@@H](O)[C@H](O)[C@@H]3O)c(O)c(O)c1C2=O` as the molecule, how does the Potency [2] read?
Answer: inactive

Question: For `C[C@@](Cc1ccccc1)(NC(=O)CN)c1ccccc1`, which Potency (C2A) is on record?
Answer: inactive

Question: And the Potency (CP217)?
Answer: inactive

Question: And the Potency (CP250)?
Answer: inactive

Question: What about the Potency (CP256) of the same molecule?
Answer: inactive

Question: What about the Potency (CP269) of the same molecule?
Answer: inactive

Question: And the Potency (CP297)?
Answer: 9.53 µM (active)

Question: And the Potency (CP315)?
Answer: inactive

Question: And the Potency (CP329)?
Answer: inactive

Question: And the Potency (DIV14)?
Answer: 3.79 µM (active)

Question: What about the Potency (DIV17) of the same molecule?
Answer: 4.78 µM (active)

Question: What about the Potency (FAB9) of the same molecule?
Answer: inactive

Question: What about the Potency (JCK) of the same molecule?
Answer: inactive

Question: And the Potency (PAD)?
Answer: inactive

Question: For `CC(=O)O[C@H]1C(=O)[C@]2(C)[C@H]([C@H](OC(=O)c3ccccc3)[C@@]3(O)C[C@H](OC(=O)[C@@H](O)[C@@H](NC(=O)c4ccccc4)c4ccccc4)C(C)=C1C3(C)C)[C@]1(OC(C)=O)CO[C@@H]1C[C@@H]2O`, which Potency [1] is on record?
Answer: inactive

Question: With `CCCC[C@H](CC)CN=C(N)NC(N)=NCCCCCCN=C(N)NC(N)=NC[C@@H](CC)CCCC` as the molecule, how does the Potency [1] read?
Answer: inactive

Question: What about the Potency [2] of the same molecule?
Answer: 3.16 µM (active)

Question: For `N[C@@H](Cc1c[nH]c2ccccc12)C(=O)NCC(=O)O` (H-Trp-Gly-OH), which Potency [1] is on record?
Answer: inactive

Question: What about the Potency [2] of the same molecule?
Answer: inactive

Question: For `CN1C[C@H](C(=O)N[C@]2(C)O[C@@]3(O)[C@H]4CCCN4C(=O)[C@@H](Cc4ccccc4)N3C2=O)C[C@H]2c3cccc4[nH]cc(c34)C[C@@H]21`, which Potency [1] is on record?
Answer: inactive

Question: `C[C@H]1[C@H](C)CC[C@@]2(C(=O)O)CC[C@]3(C)C(=CC[C@@H]4[C@@]5(C)CC[C@H](O)C(C)(C)[C@@H]5CC[C@@]43C)[C@@H]12` was tested. Which Potency [1] did it give?
Answer: inactive

Question: Which Potency [2] does the source give for `CN1CCc2cc3c(cc2C(=O)Cc2ccc4c(c2C1)OCO4)OCO3` here?
Answer: 0.0501 µM (active)

Question: Which Potency [2] does the source give for `CC1(C)CCC[C@@]2(C)[C@@H]1CC[C@]1(C)OC(=O)C[C@@H]21` here?
Answer: inactive

Question: For `COc1cc2c(cc1OC)C(=O)N(C)CC2`, which Potency [2] is on record?
Answer: inactive

Question: Which Potency [1] does the source give for `C=C[C@@]1(C)C=C2CC[C@@H]3[C@](C)(CCC[C@@]3(C)C(=O)O)[C@H]2CC1` here?
Answer: inactive

Question: What about the Potency [2] of the same molecule?
Answer: inactive

From PubChem BioAssay (NCATS)
